# Laboratory results from PubChem BioAssay.
# Where “and” joins values, the source holds several entries; their conditions need not be identical. Equal values may be shown once.
# Test: viability loss with induced miR-34 in A549 – imaging, A549 dox-inducible miR-34, nuclei and caspase counts, primary screen (AID 1347080); also: test concentration not given here
# Details: A549 miR-34 inducible, Hoechst nuclei count, 48 h; measured here: total cells without miR-34 induction
row,SMILES,cell count
1,CCCCCCCC/C=C\CCCCCC(=O)OC,5610
2,O=C(O)CCCCCC[C@@H]1C(=O)NC(=O)N1CCC(O)C1CCCCC1 (some centres undefined),5460
3,CCCCC/C=C\C/C=C\C/C=C\C/C=C\CCCC(=O)OCc1ccsc1,6340
4,CCCCC/C=C\C/C=C\CCCCCCCC(=O)OC[C@H](O)CO,6430
5,CC/C=C\C/C=C\C/C=C\C/C=C\CCCCC(=O)OCC,5650
6,CCC(C)[C@H]1O[C@]2(C=C[C@@H]1C)C[C@@H]1C[C@@H](C/C=C(\C)[C@@H](OC3C[C@H](OC)C(O[C@H]4C[C@H](OC)[C@@H](NC(C)=O)[C@H](C)O4)[C@H](C)O3)[C@@H](C)/C=C/C=C3\CO[C@@H]4[C@H](O)C(C)=C[C@@H](C(=O)O1)[C@]34O)O2 (some centres undefined),4250
7,CCCC[C@H](C)C[C@H](O)/C=C/[C@H]1[C@H](O)CC(=O)[C@@H]1CCCC/C=C/C(=O)O,6200
8,O=C(O)CCCCCC[C@H]1C(=O)C[C@@H](O)[C@@H]1/C=C/[C@@H](O)Cc1ccccc1,5540
9,O=P(O)(O)O[C@H]1[C@@H](O)[C@H](O)[C@@H](OP(=O)(O)O)[C@H](OP(=O)(O)O)[C@H]1O,6630
10,CCCCC[C@H](O)/C=C/[C@H]1CC[C@@H](O)[C@@H]1C/C=C\CCCC(=O)O,6110
11,O=C(/C=C/c1cccc(C(=O)NO)c1)NO,4940
12,CCCCCC(=O)/C=C/[C@@H]1[C@H](C/C=C\CCCC(=O)O)[C@H](O)C[C@H]1O,5690
13,CCCCNC(=O)NS(=O)(=O)c1ccc(CO)cc1,4890
14,CC(C)CCCC(C)NC(C)C (centres undefined),8670
15,O=C(Cc1ccccc1Nc1c(Cl)cccc1Cl)Oc1ccc(-c2cc(=S)ss2)cc1,6570
16,CC/C=C\C/C=C\C/C=C\C/C=C\CCCCC(=O)O,6540
17,COc1ccc(/C=C/C(=O)Nc2c(O)cccc2C(=O)O)cc1OC,5870
18,CCCCC[C@H](O)/C=C/[C@@H]1[C@H]2CC(CCCCC(=O)O)O[C@H]2C[C@H]1O (some centres undefined),7150
19,CC(=O)c1ncc([C@@H](O)[C@H](O)[C@H](O)CO)[nH]1,6330
20,OCCC/C=C/c1ccccc1,6210

row,SMILES,cell count
1,[O-]/[N+](=N/O[C@@H]1O[C@H](CO)[C@H](O)[C@H](O)[C@H]1O)N1CCCC1,7260
2,OC[C@H]1NC[C@H](O)[C@@H](O)[C@@H]1O,5180
3,CN(C)CCCCCCOc1ccc(-n2ccnc2)cc1,5240 and 6330
4,CC/C=C/C[C@H](O)/C=C/[C@H]1[C@H](O)CC(=O)[C@@H]1C/C=C\CCCC(=O)O,6230
5,CCCCC[C@H](O)/C=C/[C@H]1OC(O)C[C@H](O)[C@@H]1CCCCCCC(=O)O (some centres undefined),5470
6,CCCCC[C@H](O)/C=C/[C@@H]1c2cc(CCCCC(=O)O)n(-c3ccccc3)c2C[C@H]1O,6620
7,CCCOCCCCCCCCCC(=O)O,6040
8,C#CCOc1ccccc1CCCCCC(=O)NS(C)(=O)=O,6190
9,FC(F)(F)c1ccc(/C=C/c2cc(Cl)cc(Cl)c2)cc1,5570
10,O=C(O)CCC/C=C\C[C@H]1[C@@H](/C=C/[C@@H](O)CCc2ccccc2)[C@H](O)C[C@H]1O,5310
11,NC1=NC(=O)/C(=C/c2ccc(O)cc2)S1,5780
12,CCCCC/C=C\C/C=C\C/C=C\CCCCCCC(=O)OCC,6160
13,CCCCC/C=C\C/C=C\C/C=C\C/C=C\CCCC(=O)S[C@H](COCCCCCCCCCCCCCCCC)COP(=O)([O-])OCC[N+](C)(C)C,5360
14,CCCCCNC1=C(c2cn(C)c3ccccc23)C(=O)N(C)C1=O,6140
15,CCCCCCCC/C=C\CCCCCCCC(=O)NCCS(=O)(=O)O,6200
16,C[Se]CC[C@H](N)C(=O)O,9060
17,C=C1O[C@@](CO)(n2cnc3c(N)ncnc32)[C@H](O)[C@@H]1O,5180
18,CCCCCCCCCCCCCCCCCC(=O)N[C@H]1CCOC1=O,6000
19,CCCCCCCCCCCCCC(=O)OCC,5240
